Measured values from the supplement of paper PMC6992640.
± gives the standard deviation of the averaged measurements.

Tests used:
Test in all cases: cell viability (% of vehicle); higher = less cytotoxic
Conditions in all cases: 10 µM; 72 h
[1] = test system: HCI01 (cells of a triple-negative basal-like breast cancer xenograft)
[2] = test system: HCI03 (cells of an ER-positive luminal breast cancer xenograft)
[3] = test system: HCI09 (cells of a triple-negative luminal androgen receptor type breast cancer xenograft)
[4] = test system: HCI11 (cells of an ER-positive luminal breast cancer xenograft)
[5] = test system: HCI13 (cells of an ER-positive luminal breast cancer xenograft)
[6] = test system: HCI16 (cells of a triple-negative basal-like breast cancer xenograft)
[7] = test system: UCD52 (cells of a triple-negative basal-like breast cancer xenograft)
[8] = test system: WHIM2 (cells of a triple-negative basal-like breast cancer xenograft)
[9] = test system: WHIM30 (cells of a triple-negative basal-like breast cancer xenograft)
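Further: PDX cells carrying CMV promoter-driven luciferase, viability read as total photon flux per second by IVIS imaging following D-luciferin, vehicle control 0.1% DMSO.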

SMILES	cell viability [1]	cell viability [2]	cell viability [3]	cell viability [4]	cell viability [5]	cell viability [6]	cell viability [7]	cell viability [8]	cell viability [9]
CC(=O)C1CCC2C3CCC4=CC(=O)CCC4(C)C3CCC12C (stereo not drawn) [Progesterone]	160 ± 12	108	77.8 ± 41	90.6	154 ± 6.9	113	88.9 ± 3.9	148 ± 41	123 ± 16
COC(=O)C(c1ccccc1Cl)N1CCc2sccc2C1.O=S(=O)(O)O (stereo not drawn) [Clopidogrel]	102 ± 3	115	91 ± 13	119	103 ± 4.8	101	76.7 ± 16	80.012 ± 0.0022	136 ± 6.6
Oc1c(Br)cc(Br)c2cccnc12 [Broxyquinoline]	81.5 ± 50	89.1	25.5 ± 7.7	98.1	34.3 ± 4.1	122	72.8 ± 42	146 ± 60	98 ± 4.2
CCCCOc1ccc(C(=O)CCN2CCCCC2)cc1.Cl [Dyclonine HCl]	91.4 ± 36	110	98.2 ± 18	110	60.5 ± 2.6	88.6	90.6 ± 12	40 ± 16	129 ± 30
O=C1CN(/N=C/c2ccc(-c3ccc([N+](=O)[O-])cc3)o2)C([O-])=N1.[Na+] [Dantrolene, sodium salt]	98.7 ± 15	174	83.5 ± 7.8	99.1	105 ± 9.9	110	92.4 ± 4.7	104 ± 4	130 ± 7.4
CO[C@H]1O[C@@H]2OC3(C)CC[C@H]4[C@H](C)CC[C@@H]([C@H]1C)[C@@]24OO3 [Artemether]	116 ± 31	121	94.4 ± 26	102	95.8 ± 0.62	106	97.88 ± 0.13	97.7 ± 8.3	75.18 ± 0.081
Cc1c(F)cc(C(=O)NC2CC2)cc1-c1ccc(C(=O)NCC(C)(C)C)cn1 [Losmapimod]	84 ± 16	91.4	84.4 ± 21	60	71 ± 2.2	81.6	58.1 ± 1.8	76.5 ± 16	101 ± 6.2
